Compounds with a hit are over-represented: about 2.2% of the library has one in this group of screens.
dFosB act-1 – activators of mouse delta FosB homodimer. P13346. purified delta FosB, TAMRA-CDK5 oligo fluorescence polarization; percent of positive-control signal above neutral wells. activation, % at 25 µM. 340,000 tested, 0.99% active. AID 493131;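 active = mean activation above about 17%, with every replicate also reaching it, limit read from the data, passing the limit was not always enough; inconclusive = only one of the two conditions met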
PolyA inhibitor – inhibitors of polyadenylation in S. cerevisiae; S. cerevisiae SKY197-pL101 polyadenylation reporter, beta-gal luminescence; efflux-impaired pdr1/pdr3 knockout yeast; score 100 = 6 SD above DMSO; activity score, % at 12 µM; 300,000 tested, 0.02% active; AID 1875;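 active = lowest replicate activity score at least 50, where 100 means six control SD above control mean; inconclusive = lowest score under 50 but half or more replicates reach 50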;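 also: yeast exposed to compound for 9 h at 30 °C; higher score means more reporter readthrough which indicates perturbed polyadenylation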
NALP3 yeast inh – inhibitors of NALP3 inflammasome in yeast; Yeast reconstituted NLRP3/ASC/caspase-1, beta-gal luminescence, 24 h; inhibition, % at 10 µM; 330,000 tested, 0.39% active; AID 2825;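 active = inhibition of 50% or more; inactive = inhibition below 50%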
EBNA-1 inhibitor – blocks EBNA-1 binding to DNA; EBNA-1 DNA binding, fluorescence polarization; inhibition, % at 14.8 µM; 300,000 tested, 0.34% active; in the data active = inhibition above about 28%
NALP1 yeast inh – blocks the NALP1 inflammasome reconstituted in yeast; 280,000 tested, 0.61% active; S. cerevisiae NALP1/ASC/caspase-1 growth, X-gal OD620, 72 h; inhibition, % at 10 µM; AID 2071; in the data active = inhibition mostly above about 24%, no sharp cut-off; inactive = mostly below about 32%
ZTA DNA inh – blocks Epstein-Barr virus ZTA, an EBNA-1 counter-screen | ZTA-DNA binding, fluorescence polarization | 320,000 tested, 0.15% active | P03206 | AID 2234 | inhibition, % at 11 µM; in the data active = inhibition above about 33%
Target sequence (P03206 whole entry, looked up): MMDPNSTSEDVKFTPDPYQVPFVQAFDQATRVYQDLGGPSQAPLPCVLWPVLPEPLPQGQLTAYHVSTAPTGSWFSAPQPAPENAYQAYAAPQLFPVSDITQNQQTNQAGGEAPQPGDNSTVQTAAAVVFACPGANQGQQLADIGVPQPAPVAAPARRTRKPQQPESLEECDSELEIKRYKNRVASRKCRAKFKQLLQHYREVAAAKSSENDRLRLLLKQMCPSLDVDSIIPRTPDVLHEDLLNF
dFosB act-2 – activators of mouse delta FosB homodimer DNA binding | shares compounds with dFosB act-1 | purified delta FosB, TAMRA-CDK5 oligo fluorescence polarization; normalised: neutral wells 0, positive control 100 | activation, % at 24.9 µM | 2,400 tested, under 10 active | AID 588690;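 active = highest replicate activation at or above 34% and every replicate reaching that threshold; inconclusive = meets only one of the two criteria; inactive = meets neither criterion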;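 also: higher polarization means more probe DNA bound by delta FosB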
Of the large screens only hits and unclear results are named; the others gave an inactive call (follow-up assays come after a bar, where shown).

Cc1ccc(NC(=O)Cn2c3ccc(F)cc3c3nc4n(c(=O)c32)CCS4)cc1F	none
COc1ccc(/C=C/C(=O)NC(=S)Nc2ccccc2)cc1OC	dFosB act-1 33 | dFosB act-2 inactive
CCn1c(SCC(=O)Nc2ccc(NC(C)=O)cc2)nc2c([nH]c3ccccc32)c1=O	dFosB act-1 39 | dFosB act-2 inactive
Cc1cc(Nc2cccc(Cl)c2)nc(NCc2ccccc2)n1	dFosB act-1 40.9 | dFosB act-2 inactive
Cc1ccc2cc3cc(C(=O)NCc4ccc5c(c4)OCO5)oc3nc2c1	dFosB act-1 56 (no result: EBNA-1 inhibitor, ZTA DNA inh) | dFosB act-2 inactive
COCCCn1c(=O)c2sccc2n2c(CCCC(=O)N(C)Cc3ccco3)nnc12	none
CC(=O)Oc1ccccc1C(=O)NC(C)CCc1ccccc1 (configuration not stated)	none
O=[N+]([O-])c1ccc(/C=N/Nc2ccnc3cc(Cl)ccc23)o1	none
Oc1ccc(Cl)cc1-c1cc(-c2cccc(Br)c2)n[nH]1	dFosB act-1 46 | dFosB act-2 inactive
COc1ccc(CN(C)C(=O)COC(=O)c2cc([N+](=O)[O-])ccc2N2CCCC2)c(OC)c1OC	none (no result: PolyA inhibitor, EBNA-1 inhibitor, NALP1 yeast inh, ZTA DNA inh)
COc1cc(/C=N/NC(=O)c2cccc([N+](=O)[O-])c2)ccc1OCc1ccc(C)cc1	dFosB act-1 49.6 | dFosB act-2 inactive
O=C(Nc1cccc(S(=O)(=O)N2CCCCCC2)c1)C1CCC1	none (no result: NALP1 yeast inh)
COC(=O)Cc1ccc(NC(=O)c2ccc(NC(=O)c3ccco3)cc2)cc1	dFosB act-1 34 | dFosB act-2 inactive
O=C(N/N=C/c1ccc(OCc2ccccc2)cc1)c1ccncc1	none
CC(NC(=O)CN1C(=O)c2ccccc2C1=O)c1ccccc1 (configuration not stated)	none
CCC(CC)c1nc(C(N)=O)c2[nH]c(=O)n(-c3ccc(OC)c(OC)c3)c2n1	none
O=C(COC(=O)c1ccccc1O)Nc1cccc2ccccc12	dFosB act-1 39 (no result: PolyA inhibitor, EBNA-1 inhibitor, NALP1 yeast inh) | dFosB act-2 inactive
COc1ccc(CNc2c(C(=O)O)cnc3c2cnn3C)cc1	none
O=C(N/N=C/c1ccc(Br)s1)c1ccco1	none
Cc1ccc(NC(=O)CSc2nc3c([nH]c4ccccc43)c(=O)n2C)cc1	none
CN(CCc1ccccc1)C(=O)c1ccc(NC(=O)Cc2ccc(NC(=O)C3CCN(C(=O)c4ccccc4)CC3)cc2)cc1	none (no result: PolyA inhibitor, NALP3 yeast inh, EBNA-1 inhibitor, NALP1 yeast inh, ZTA DNA inh)
COc1ccc(-c2cc(C(=O)Nc3cc(S(=O)(=O)N4CCOCC4)ccc3N3CCOCC3)c3ccccc3n2)cc1	dFosB act-1 34 | dFosB act-2 inactive
CCOc1cc(/C=N/NC(=O)Cn2nc([N+](=O)[O-])cc2C)ccc1OCc1ccc(F)cc1	dFosB act-1 35.3 | dFosB act-2 inactive
Cc1nnn(-c2nonc2N)c1C(=O)NNC(=O)c1ccc(Cl)c(Cl)c1	none
Cc1sc2nc(CN3CCCC3)nc(N3CCN(S(=O)(=O)c4cccc(F)c4)CC3)c2c1C	dFosB act-1 44 (no result: PolyA inhibitor, EBNA-1 inhibitor, NALP1 yeast inh) | dFosB act-2 inactive
O=C(CSc1nnc(-c2ccncc2)n1Cc1ccco1)Nc1nc(-c2ccccc2)cs1	dFosB act-1 33 | dFosB act-2 inactive
CC(C)(C)c1nc(SCC(=O)Nc2ccc(N3CCOCC3)cc2)c2ccccc2n1	none
Oc1ccc(N2CCN(Cc3nc4ccccc4[nH]3)CC2)cc1	none
Cc1cc(NC(=O)CN2CCc3ccccc3C2)nc2c1c(=O)oc1ccccc12	dFosB act-1 31 | dFosB act-2 inactive
CN(C)CCN(C(=O)c1ccco1)c1nc2cc3c(cc2s1)OCCO3	dFosB act-1 30 | dFosB act-2 inactive
COc1ccc2nc(NC(=O)C3CCN(S(=O)(=O)c4cccs4)CC3)sc2c1	dFosB act-1 25 | dFosB act-2 inconclusive
COc1ccc([N+](=O)[O-])cc1NC(=O)CCNC(=O)Cn1ccc2ccccc2c1=O	dFosB act-1 19.2 | dFosB act-2 inactive
Cc1nn(Cc2ccc(F)cc2)c2sc(C(=O)Nc3nccs3)cc12	dFosB act-1 49.0 | dFosB act-2 inactive
Cc1ccccc1NC(=O)CSc1nc(N)c(C#N)c(-c2cccs2)c1C#N	dFosB act-1 61 | dFosB act-2 inactive
